In all, about 9,900 sequences were measured (“r (bound/input frequency ratio)”: median about 0.7, highest 2% from about 6.5 on). For the sample, the highest values were picked, then their nearest neighbours and some sequences at random.

B1: ENSMUSG00000029636.74|Wasf3 (ssRNA)
RNA: GGGAGUUCUACAGUCCGACGAUCGCUUCGAUAUCCGCAUGCUACCCACGUCAGCUCUCUGCAAGAUCACUGGCUGUGUGUCUCAGUGAUGUCUUCCAACCAGUGGGUGAUACGUUUUCCUGUUUCUUCCCUUUGCAAAUUGAAUUCCAGGUAGAUAUGGUUGUAGAGGGGAAAGUUUAACAAAUCAGAAUGAAAUGUUUGUCUGUUUGCACACUGGGCCUGGUGGCCUCCAAGGAAAUGUGUACGAUCGUUUGCUUUCUCUAUCUUGGCGCUUGCAACCGAGAGCGGCCAUUUUUAUGAGGGGCUCUUGCGGUCGCACUAGUGUGGAAUUCUCGGGUGUCAAGG
B2: ENSMUSG00000004113.257|Cacna1b|213:217 (ssRNA)
RNA: GGGAGUUCUACAGUCCGACGAUCGCUUCGAUAUCCGCAUGCUAGAUGCUGAAGAGUGCAAAACGCUAGCAAAGAAGAGGCUGGGGUUAGAGGAAGAAGCCCGCACUGGCCGUGUUACAAGAAACUGGCAGGAAGGAAAUGGCCCUGGAACAGGCCAGGUGCCUAGAGCUAAGUCAGGCCCCUGGCUUAGCACUAGAAAAAAUAAAACCUCAUGGCUGCUUUGCAAAGGGAAAACCCAUGCUCAGGAAGGUGUUCACACACCACAGAUAGCUGGGAGGCCACGAGAGAAAGGUUGCACACAGACCUCUUGCGGUCGCACUAGUGUGGAAUUCUCGGGUGUCAAGG
B3: ENSMUSG00000028439.88|Fam219a (ssRNA)
RNA: GGGAGUUCUACAGUCCGACGAUCGCUUCGAUAUCCGCAUGCUAGGAAAGGGGUUUUGAGAAGAAAAGGAUCCAAGCAAUGGGGGCAGUUCUCACACCUCAGAGCCCCUCUCCCCAAACCCUGUGCCAGCCCAUAUACCUAUUUGUGUUUUCCCCUCAUCUCCAGAUGGGAAGCCUGGCAGCGCUGUCCAAAGGGAUACUGUCUCUCCAUUAGAUAACUCCUUCCACUGUCUCCCUCCCCCGCUUUCUUACUUUCUGAGGGUUGGGAAGGUAAGAUGGGCCUUAGAGAGAAGCCAGGUUUGGGGCUCUUGCGGUCGCACUAGUGUGGAAUUCUCGGGUGUCAAGG
B4: ENSMUSG00000031028.91|Tub (ssRNA)
RNA: GGGAGUUCUACAGUCCGACGAUCGCUUCGAUAUCCGCAUGCUACAAGCUGUAUGUAGAAAAAGCUCUGGUGGUCAGCAGAAAGCACUCCCACUUCAAAAGGGCCCAUUAGGCCCAAAGGGGGUUAGGAGUGGUAGGGAUAGGUGCGUGGCAGGUCCCUGCUAGGAUUGCAGGGGCCUGGCCAUGUGUAUUAGCUGGAGGCUUAGAAUGCUAGCUCAUUUGUUGCUACAGAUUUGCCCAGUGCUUGCACACGUAAGAACCCAGCUCUCAAGGCCAAAUAUCUGAGUGGAUGGGGAUGAUAGGAGCUCUUGCGGUCGCACUAGUGUGGAAUUCUCGGGUGUCAAGG
B5: ENSMUSG00000031028.31|Tub|122:126 (ssRNA)
RNA: GGGAGUUCUACAGUCCGACGAUCGCUUCGAUAUCCGCAUGCUACUGCCUGCCAAGACAGCCCUGCCUACCCUCUGUUCAUAGGCCCUCUAUGGGCUUUCUGGCCUUACCAACCAGAGACUGGCUGCUCUGCCUCUGCUGCUGAAGCAGGGGGGACAGCAAAUGGCAUACACAGGAGAAGAAUAUUUCUGUGCCCCAAGGUCAACACACAUGCCCAGUCCUGGGUCAGUCCCCUGCUGCAGUGGUGUUAUCACACCGGAAAGCCUCUUCACCUGGAGGUACAGAGGGAGAGGAAGCACAAGCCUCUCUUGCGGUCGCACUAGUGUGGAAUUCUCGGGUGUCAAGG
B6: ENSMUSG00000042529.154|Kcnj12 (ssRNA)
RNA: GGGAGUUCUACAGUCCGACGAUCGCUUCGAUAUCCGCAUGCUAAACACCAGAGUGGGUGCUUCUUAGAAAAGGACACUCAGGAAAUUAGUAUGGGGUCUGGGUCCCACAUCCCCAGGAAGUGGGUCAGCCCCACGUCCCCCGCUGGACUCACAGCUUGAGUUGUGCCUUAGAGACUCUGGUUGUCUGGCUUCCGUCAUUUCUGGUUUUCUCAGACUUGUUUAAUCUUUCCCUACUGCCCUAAGUCCACUCAUGAAGCUCCCCAGGCCCUUCUGAGAUUGCAGAGGCUGCUUGCUCAUAGCCAUCUCUUGCGGUCGCACUAGUGUGGAAUUCUCGGGUGUCAAGG
B7: ENSMUSG00000061578.1390|Ksr2|74:78;177:181 (ssRNA)
RNA: GGGAGUUCUACAGUCCGACGAUCGCUUCGAUAUCCGCAUGCUACUUUGUAAAUGAUUCUGUUGCCUUUUUCUAAACACAAAGUAUAUAUACCUAUAAAUGCUAUAUAUAUUAUAUAACACAAUAUACAUAAAGACUACUUCUUGUACAGCCCUCCACGGACCUCAGGCCCACUGUUUUCUCCAUGUCUGUCUGUACUGACUGUUGCAGAAUGAGCUGAUCAUACAUCUUGAUUCUCCAUUUUCCUUCUGGACCACAUGUCUCUUCCUUUUCCUUUUUAGAUCUGUCUUGCUCUCUGUCUCUCUCUCUUGCGGUCGCACUAGUGUGGAAUUCUCGGGUGUCAAGG
B8: ENSMUSG00000022095.44|Fam160b2 (ssRNA)
RNA: GGGAGUUCUACAGUCCGACGAUCGCUUCGAUAUCCGCAUGCUACUGGCUCCUAAGGCAGUGGUAUUCUUGGAGCCUUUUAGAGGAGCUAGAGGAUGGCCAGUGAGCGCCUAGAUGCUGCCCUGCAUGUGUUGCGUGACUAUCUCUGCUAUAUUGUGACCAGGGCCACAACAUGAGACAACUCCAGGGGCCAGGGAGAUGAACUGCUGUCUUUGAGGCUGGCUAAAAAAACAAUCCAGUCCAGAGAGAUGGGGAGGGGGGGAGCAAGAACCCUGUCUGUUACAUUAGGUAUCAUGGAAGCUGCUCUCUUGCGGUCGCACUAGUGUGGAAUUCUCGGGUGUCAAGG
B9: ENSMUSG00000029636.316|Wasf3 (ssRNA)
RNA: GGGAGUUCUACAGUCCGACGAUCGCUUCGAUAUCCGCAUGCUAUGGCAAAACUUUUUUUGGUAAGGUCCUUAUGCUCUCAGGGUGGAGGGAAGACAUUAAAGCUACGCAGCCAUUGUCAGGAUUUUUUCUACUGAUGUCACAUCAGAAUAUAACUAGUGGCUCCUUACUCACAAAUGUUCACGAGCUUCUCCGUUGUCACUUGUCCUGUAGUUUUGCCAACAAGUUAAUUUUAGUUUGAUUUUAUAGCUAGAGAGAAAGCUUUUGCCCGUUGCAUUCUGUAACCUUCAAAAGAAUGAGAAACGCUCUUGCGGUCGCACUAGUGUGGAAUUCUCGGGUGUCAAGG
B10: ENSMUSG00000061578.330|Ksr2|114:118 (ssRNA)
RNA: GGGAGUUCUACAGUCCGACGAUCGCUUCGAUAUCCGCAUGCUACUCCAAGGAAGCCAGGGGAGGGGGACUCCUCAGGAAGGAGUGACCAGUCACCUGCCUCCCAGGGUUCUGCCUUGCCCUUAAGCUAGGGUCCUUCAAGCAUCCACAGACUUAGACACACGUGGUAACAUGCUUGUAAUCCUGGCACUCUGGAGGCUGAGGCAGGAGGAUAACAAGUCUAGACUAUAUAUGAUUUCUGAGGGUCUGUUAGUGAAUAAGUACCUGGAUGACAUGGGACAAGUCCCAGCCUUCCCUGCUCCUGCCUCUUGCGGUCGCACUAGUGUGGAAUUCUCGGGUGUCAAGG
B11: ENSMUSG00000061578.809|Ksr2 (ssRNA)
RNA: GGGAGUUCUACAGUCCGACGAUCGCUUCGAUAUCCGCAUGCUACUUUGCCUCUACUAGAUGAUCUUGCAUCUGUCUUUGUGGGACUCUUUUUAUGAGGAACCAGUCCUGUUGAAUCGGGGUGCUCUGUAUUAGUUAUUUUUGUAACUUGUGAUUGUAACCAAAUGCCCGAUAGAAACAGCAUUCUGGCUCACAGUUUCAAAGGGCUCAGUCCAUAGCUGCCUGACUCUGUGUUUCUAGGCCUUUCUUGAGGCAAGUGUUCAUCAUGAUAGUGUGAGGGUGAGGAGGAGUUUCUUCAUGGCAAACUCUUGCGGUCGCACUAGUGUGGAAUUCUCGGGUGUCAAGG
B12: ENSMUSG00000034801.220|Sos2 (ssRNA)
RNA: GGGAGUUCUACAGUCCGACGAUCGCUUCGAUAUCCGCAUGCUAAUUUGACUAAUUUGUAAGUCUGGAACAAAAGUGUCUUAUGGCAUAAGAACCAACUGCCAUUGUCAAACCUAUUAACUGUCUUUAAUCUCGUGUUAACUGAAAUUUUUGAAAAGUUUUUCCAGAUUAGUAAUAUUUAAACAGAAAAUACUUUAAAAAGCUUUAUUAAAUUUUUUAAUCAGGAUAAAGCUUUGCCAUUUGGAUACUAUCAUUCAAAGUGAUCAAGGUAUGUAUGUUAUGCUGAUAGUGCAGUAGCAGCCAUUCUCUUGCGGUCGCACUAGUGUGGAAUUCUCGGGUGUCAAGG
B13: ENSMUSG00000031028.102|Tub (ssRNA)
RNA: GGGAGUUCUACAGUCCGACGAUCGCUUCGAUAUCCGCAUGCUAGGCCCAAAGGGGGUUAGGAGUGGUAGGGAUAGGUGCGUGGCAGGUCCCUGCUAGGAUUGCAGGGGCCUGGCCAUGUGUAUUAGCUGGAGGCUUAGAAUGCUAGCUCAUUUGUUGCUACAGAUUUGCCCAGUGCUUGCACACGUAAGAACCCAGCUCUCAAGGCCAAAUAUCUGAGUGGAUGGGGAUGAUAGGAGUCAUCCAGUAGACUCCCUACAUCAGGGCUCUCAGCAGCCCCAGCACAACACCUAUGACACACACACCUCUUGCGGUCGCACUAGUGUGGAAUUCUCGGGUGUCAAGG

Chain of TDP-43 (Q13148 whole entry): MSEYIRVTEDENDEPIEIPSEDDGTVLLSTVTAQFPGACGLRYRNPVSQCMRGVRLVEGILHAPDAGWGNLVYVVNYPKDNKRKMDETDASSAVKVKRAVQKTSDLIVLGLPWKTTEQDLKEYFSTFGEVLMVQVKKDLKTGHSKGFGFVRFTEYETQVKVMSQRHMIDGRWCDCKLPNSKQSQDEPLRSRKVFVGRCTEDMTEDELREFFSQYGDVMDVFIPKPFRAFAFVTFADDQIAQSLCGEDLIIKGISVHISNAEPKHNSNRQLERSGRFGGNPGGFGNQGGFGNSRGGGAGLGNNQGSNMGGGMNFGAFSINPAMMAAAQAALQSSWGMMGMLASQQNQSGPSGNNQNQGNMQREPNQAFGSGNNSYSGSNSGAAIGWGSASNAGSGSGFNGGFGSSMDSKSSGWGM

For the assay, the target named is TDP-43 (Homo sapiens, UniProt Q13148 1-414). The experiment in a line: RNA Bind-n-Seq with designed 260-mer pool; 25 mM Tris-HCl, 150 mM KCl, 3 mM MgCl2, BSA (printed 500 mg/mL), 20 units/mL SUPERase IN; pH not stated; 500 nM RNA pool, 1 h, 4 C; TDP-43 5, 50, 500 nM; high values mean tight binding. As to conditions: protein: recombinant; tags: SBP (GST cleaved off with PreScission; pGEX-GST-SBP). The gist of the method:
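Binding (R) is the ratio of each oligo's mapped-read-normalized abundance in the bound fraction to its abundance in the input. To obtain it, SBP-tagged recombinant TDP-43 (5, 50 or 500 nM) on streptavidin beads was incubated with 500 nM of an in vitro-transcribed 260-nt 3′ UTR oligo pool for 1 h at 4 °C in 25 mM Tris-HCl, 150 mM KCl, 3 mM MgCl2, BSA and SUPERase IN. The RNA retained after washing was released with biotin, then reverse transcribed, amplified by PCR and sequenced.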
For B1, the binding signal was 2.22 R (bound/input frequency ratio).
For B2, the binding signal is 0.718 R (bound/input frequency ratio).
For B3, the binding signal is 0.765 R (bound/input frequency ratio).
Consider B4, for which the binding signal was 5.97 R (bound/input frequency ratio).
As for B5, the figure is 0.475 R (bound/input frequency ratio); as for B6, 0.462 R (bound/input frequency ratio); as for B7, 0.257 R (bound/input frequency ratio).
As for B8, the figure is 1.48 R (bound/input frequency ratio).
With B9, the binding signal is 0.157 R (bound/input frequency ratio).
For the molecule B10, the binding signal was 1.65 R (bound/input frequency ratio).
Turning to B11, the binding signal was 0.455 R (bound/input frequency ratio).
Consider B12, for which the binding signal was 0.0389 R (bound/input frequency ratio).
Consider B13, for which the binding signal is 1.03 R (bound/input frequency ratio).

For the origin of these results see paper PMC12864922, “TDP-43 directly inhibits mRNA accumulation in neurites through modulation of mRNA stability”.
